Screening results deposited in PubChem by National Center for Advancing Translational Sciences (NCATS).
Rows were chosen to be rich in hits. Some 11% of all compounds tested hit in one or more screens of this group.
JMJD2A Tudor inh: JMJD2A Tudor domain (human) inhibition; O75164; AlphaScreen JMJD2A-Tudor / H3K4me3 peptide binding; Potency, µM (doses to about 114 µM), inactives show at the top dose activity change, negative = inhibition, most hits filed as inhibitors; 390,000 tested, 4.4% active; AID 504339; further: on the % scale 0 is the no-effect control and ±100 the full control effect; nearly all actives have a fitted effect of over 50% in size
L3MBTL1 block: inhibitors of human L3MBTL1; 230,000 tested, 0.66% active; Potency, µM (top dose mostly 57.1 µM), without a hit: at the top dose activity, negative = inhibition, most hits filed as inhibitors; AlphaScreen L3MBTL1–H3K9me1 peptide binding; AID 485360; further: on the % scale 0 is the no-effect control and ±100 the full control effect; nearly all actives have a fitted effect of over 60% in size
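L3MBTL1 (50 nM) pre-complexed 30 min with biotinylated H3(1-15)K9me1 peptide (75 nM), then compounds added for 30 min at room temperature; AlphaScreen streptavidin donor/nickel chelate acceptor beads (10 ug/mL final) read after 30 min dark incubation.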
BAZ2B inh: blocks human BAZ2B. Q9UIF8. AlphaScreen BAZ2B-H3K14Ac peptide displacement. Potency, µM (series often up to 114 µM), for inactives: at the highest dose activity change, negative = inhibition, actives largely listed as inhibitors. 360,000 tested, 4.4% active; further: on the % scale 0 is the no-effect control and ±100 the full control effect; nearly all actives have a fitted effect of over 60% in size
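AlphaScreen displacement of biotin-H3(5-23)K14Ac peptide (50 nM final) from BAZ2B (50 nM final) in PBS pH 7.4, 0.01% Tween-20; complex preformed 30 min RT, then compounds (top 110 uM) 30 min RT, beads 20 min dark.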
HP1b binding inh: inhibitors of HP1-beta chromodomain binding to methylated histone tails. P83916. AlphaScreen HP1-beta / biotin-H3K9me3 peptide binding. Potency, µM (highest dose often 114 µM), inactives show at the top dose activity change, negative = inhibition, most hits filed as inhibitors. 390,000 tested, 0.56% active. AID 540317; further: nearly all actives have a fitted effect of over 70% in size
Target sequence (P83916 whole entry, looked up): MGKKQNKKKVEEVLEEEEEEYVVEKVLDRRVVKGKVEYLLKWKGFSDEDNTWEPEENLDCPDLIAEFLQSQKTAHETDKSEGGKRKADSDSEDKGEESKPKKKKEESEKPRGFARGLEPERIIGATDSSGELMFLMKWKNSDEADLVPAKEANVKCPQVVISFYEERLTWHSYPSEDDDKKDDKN
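Compound inhibition of the preformed complex between 50 nM HP1-beta and 50 nM biotinylated H3K9me3 peptide was read by AlphaScreen. Buffer was PBS pH 7.4 with 0.01% Tween-20. Incubations ran 30 min at room temperature, with 10 ug/mL donor/acceptor beads.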
G9a block: inhibitors of human histone lysine methyltransferase G9a. Q96KQ7. G9a H3K9 monomethylation, AlphaScreen, 2 h. Potency, µM (top dose mostly 102 µM), for the others: top-dose activity, negative = inhibition, usual class: inhibitors. 350,000 tested, 8.8% active; further: on the % scale 0 is the no-effect control and ±100 the full control effect; nearly all actives have a fitted effect of over 75% in size
Target sequence (Q96KQ7 913-1193 limits assumed): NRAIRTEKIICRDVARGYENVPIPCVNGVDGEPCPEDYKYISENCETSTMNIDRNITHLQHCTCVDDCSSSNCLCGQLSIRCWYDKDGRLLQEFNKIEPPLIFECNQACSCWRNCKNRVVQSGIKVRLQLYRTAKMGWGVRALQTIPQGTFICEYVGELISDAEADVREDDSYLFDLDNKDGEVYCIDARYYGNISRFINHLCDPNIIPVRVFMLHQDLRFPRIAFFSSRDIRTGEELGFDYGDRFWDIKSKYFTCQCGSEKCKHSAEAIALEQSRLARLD
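Compounds were preincubated with 20 nM G9a for 15 min, after which biotinylated H3K9 peptide (500 nM) and SAM (20 uM) started a 2 h room-temperature reaction. Monomethylated product was quantified by antibody-based AlphaScreen chemiluminescence.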
* marks the source's active call; other numbers are inactive results; u = inconclusive; x = no result given; [ ] = remark or other dose. The call rests on the fitted dose curve; in most records, active means well fitted inhibition curve with a large enough effect; inconclusive means small, poorly fitted or top-dose-only effect; inactive means no such curve, though single readings can be large or run the other way. Potency means the concentration at half of the fitted maximal effect.

SMILES | JMJD2A Tudor inh | L3MBTL1 block | BAZ2B inh | HP1b binding inh | G9a block
CCCS(=O)(=O)Nc1cc(-c2cn3ccc(C)cc3n2)ccc1C | -30% | x | -2% | 43% | 6%[59 µM]
O=C(O)c1c[nH]c2c([N+](=O)[O-])cccc2c1=O | 20µM* | x | x | 79µM* | x
Cc1cccc(C(=O)N/N=C/c2ccccn2)c1 | u | 28% | 3% | 7% | 16µM*
COc1ccc(C(=O)Nc2ccc(N3CCN(C(=O)c4cccs4)CC3)cc2)cc1Br | 5% | x | -13% | 47% | x
CCOc1ccc(/C=C(\C#N)C(=O)Nc2sc3c(c2C(=O)OC)C(C(=O)OC)CC3)cc1OC (stereo unspecified) | 56µM* | x | 50µM* | u | 1.4µM*
O=c1c2cccnc2[nH]c(=S)n1CCCN1CCN(c2ccccc2F)CC1 | -16% | 5% | 5% | 32% | 25%[2.33 µM]
C=CCOc1ccc(/C(O)=C2\C(=O)C(=O)N(CCOC)C2c2cccnc2)cc1 (stereo unspecified) | u | -6% | u | 11% | -24%[12.7 µM]
COc1ccc(/C=C2\SC(=O)N(CCC(=O)Nc3ccc(S(=O)(=O)Nc4nccs4)cc3)C2=O)cc1 | 3% | -2% | -9% | 27% | -4%[59 µM]
CCN(CC)S(=O)(=O)c1ccc2c(c1)N(CC(=O)N1CCN(c3cccc(Cl)c3)CC1)C(=O)CO2 | -15% | x | 0% | 25% | -22%[59 µM]
Cn1cc(P(=O)(N2CCOCC2)N2CCOCC2)cc1P(=S)(N1CCOCC1)N1CCOCC1 | -12% | 5% | 1% | 2% | 40µM*
Cc1ccc(S(=O)(=O)NCCC(=O)N2CCC(Cc3ccccc3)CC2)cc1 | -9% | 4% | 11% | 45% | 19%[0.501 µM]
CCOC(=O)c1nc(Nc2ccc(N3CCC(C)CC3)cc2)c2ccccc2n1 | 28µM* | -29% | 40µM* | u | x
Cc1ccc2[nH]c(O)c(N=Nc3ccccc3[N+](=O)[O-])c2c1 | -22% | x | x | 12% | x
O=C(OCC(=O)N1CCN(C(=O)c2ccco2)CC1)c1cc(-c2ccc(Cl)c(Cl)c2Cl)nc2ccccc12 | -13%[57.1 µM] | x | -6% | 14% | 79µM*
Cc1ccc(S(=O)(=O)c2c(Nc3ccc(C)c(C)c3)sc(C(=O)c3ccc4c(c3)OCO4)c2N)cc1 | -35% | x | -10% | 16%[57 µM] | -1%[59 µM]
CC[n+]1c(/C=C2/C=C(C)CC(C)C2)sc2ccccc21 (stereo unspecified) | 32µM* | x | u | -4% | 7.9µM*
COCCNC(=O)CSc1cn(CC(=O)N2CCCCCC2)c2ccccc12 | -16% | x | -17% | 11% | 5%[59 µM]
Cc1cccc(NC(=O)c2sc3nc(-c4cc5ccc(O)cc5oc4=O)[nH]c(=O)c3c2C)c1 | 19% | x | 10% | 46% | 5%[59 µM]
CC(=O)N(CCCN1CCOCC1)Cc1ccncc1 | 0%[11.4 µM] | x | u | 26% | 50µM*
Cc1ccc(CSc2nncn3c2cc2sccc23)cc1 | 3% | x | -3% | 33% | -1%[59 µM]
N=c1n(CCN2CCCCC2)c2ccccc2n1CC(=O)c1cccc([N+](=O)[O-])c1 | -24% | -5% | u | 14% | 45µM*
N#CC1=C(N)Oc2c(oc(CO)cc2=O)C1c1cccs1 (stereo unspecified) | 28µM* | 9% | -1% | 16% | 45µM*
CN(C)c1ccc(NC(=O)c2ccc(COc3cccc(Cl)c3)o2)cc1 | 13µM* | x | 10µM* | u | u
COc1cc(-c2ccc(N=Nc3ccc4c(S(=O)(=O)O)cc(S(=O)(=O)O)c(N)c4c3O)c(OC)c2)ccc1N=Nc1ccc2c(S(=O)(=O)O)cc(S(=O)(=O)O)c(N)c2c1O | x | x | x | x | 7.1µM*
Cc1ccc(OCCn2c(=S)[nH]c3ccccc32)c(C(C)C)c1 | -25% | -7% | u | -10% | x
C=C(C)[C@H]1CC=C(CO)CC1 | x | x | x | x | 26%[59 µM]
Cc1nc(NCCCn2ccnc2)c2ccccc2n1 | 89µM* | 5% | -9% | 21% | -1%[59 µM]
O=C1CSC(=S)N1N=Cc1ccc(Cl)s1 | 28µM* | x | x | u | x
CN(C)CC[C@@H](c1ccc(Cl)cc1)c1ccccn1 | 2% | x | x | 33% | 21%[59 µM]
CCCCS(=O)(=O)c1oc(-c2ccc(F)cc2)nc1S(=O)(=O)c1ccccc1 | -5% | x | -1% | 54% | u
